IMPase inh – membrane-permeable compound that blocks inositol monophosphatase | CHO-M1 cells, IP1 accumulation, HTRF TR-FRET ratio | inhibition (IP1 accumulation), % at 46.1 µM | 120,000 tested, under 10 active | AID 901; active means well fitted curve in the direction sought with a large enough effect in the signal ratio, not every such curve was filed as active; inconclusive means small, poorly fitted or top-dose-only effect, or a change in a side signal; inactive means no such curve, though single readings can be large or run the other way; the % refers to the signal ratio;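 further: cells stimulated with carbachol in lithium chloride buffer; plate controls were DMSO basal wells for no effect and reference inhibitor wells for full effect; higher means more IMPase inhibition seen as more IP1 and lower FRET ratio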
Target sequence (P97697 whole entry, looked up): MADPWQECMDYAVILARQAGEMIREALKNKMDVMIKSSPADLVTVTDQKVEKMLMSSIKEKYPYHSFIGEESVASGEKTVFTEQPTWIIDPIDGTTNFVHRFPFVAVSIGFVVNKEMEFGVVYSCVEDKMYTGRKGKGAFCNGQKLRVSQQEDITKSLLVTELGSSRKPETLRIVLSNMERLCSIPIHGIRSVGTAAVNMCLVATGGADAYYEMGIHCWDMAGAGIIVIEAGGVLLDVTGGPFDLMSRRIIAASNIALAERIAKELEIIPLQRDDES
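The IP-One HTRF competitive assay in carbachol-stimulated CHO-M1 cells quantifies cellular IP1. Compounds spanned up to 46 uM final, and activity is expressed as AC50 from concentration-response fits of the ratio and donor data.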
IMPase Li inh – IMPase inhibition in cells with lithium potentiation | CHO-M1 cells, IP1 TR-FRET (IP-One), carbachol + lithium | 210,000 tested, 0.35% active | Potency, µM (titrated, usually from 59.4 µM), for inactives: at the highest dose activity, negative = IMPase inhibition, most hits filed as inhibitors | AID 1457;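 further: IP1 builds up when IMPase is blocked and the TR-FRET signal falls; potency means the concentration at half of the fitted maximal effect; plate controls were basal vehicle for no effect and high inhibitor control for full effect; nearly all actives have a fitted effect of over 50% in size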
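Test compounds were applied to CHO-M1 cells previously cultured for 16–30 h at 2000 per well. A small lithium amount accompanied them; after 30 min at 37C, IP1 was quantified by TR-FRET.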
12-hLO inh – blocks human 12-lipoxygenase activity; AID 1452; purified 12-hLO, xylenol orange hydroperoxide absorbance; 150,000 tested, 0.12% active; Potency, µM (highest dose often 57.1 µM), for inactives: at the highest dose activity change, negative = inhibition, hits mostly inhibitors; further: potency means the concentration at half of the fitted maximal effect; nearly all actives have a fitted effect of over 55% in size
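Purified human 12hLO (150 nM), preincubated 15 min with compound, then 40 uM arachidonic acid for 30 min, room temperature, Hepes pH 7.0 with 0.01% Triton X-100. Hydroperoxide detected by ferrous iron/xylenol orange; 573/405 nm absorbance ratio gives reaction progress.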
ALOX15B inhib – blocks human 15-lipoxygenase 2 activity; O15296; purified 15hLO-2, xylenol orange hydroperoxide absorbance; Potency, µM (series often up to 57.1 µM), for inactives: at the top dose activity change, negative = inhibition, actives largely listed as inhibitors; 110,000 tested, 0.56% active; further: potency means the concentration at half of the fitted maximal effect; nearly all actives have a fitted effect of over 60% in size
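Enzyme 50 nM, AA 45 uM, 25 mM Hepes pH 7.5 + 0.01% Triton X-100; cpd preinc 15 min RT, rxn 90 min RT; stop/detect with 200 uM XO + 300 uM Fe(II) in 50 mM H2SO4, 30 min; A573/A405.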
* marks the source's active call; other numbers are inactive results; ? = inconclusive; · = no result shown; [ ] = another dose, or the depositor's remark. In the library only some 0.57% were active in any assay of this set; here they are far more common. Unless noted, the call rests on the fitted dose curve; in most records, active means well fitted curve in the direction sought with a large enough effect; inconclusive means small, poorly fitted or top-dose-only effect, or another doubt; inactive means no such curve, though single readings can be large; an effect the other way counts as inactive or inconclusive. Unless noted, on the % scale 0 is the no-effect control and ±100 the full control effect.

SMILES	IMPase inh	IMPase Li inh	12-hLO inh	ALOX15B inhib
CCOc1ccc(C(CC(=O)O)NC(=O)c2ccco2)cc1 (stereo unspecified)	-6	3%	-2%	·
O=C(C1=C(O)C(=O)N(CCc2ccccc2)C1c1cccnc1)c1ccco1 (stereo unspecified)	?	4.5µM*	-4%	-4%
CCOc1ccc(C2/C(=C(/O)c3ccc(OC)cc3)C(=O)C(=O)N2c2cc(C)on2)cc1OC (stereo unspecified)	-13	?	9%	9%
Cc1ccc(-c2cn3cccnc3n2)cc1	·	10µM*	·	·
O=[N+]([O-])c1ccc(NNC(=S)Nc2ccccc2)cc1	15	20%[38.3 µM]	?	4µM*
COc1ccc(-c2nc3cnc(Oc4ccccc4)nc3n(CCC#N)c2=O)cc1	·	10µM*	·	6%
CCOC(=O)Nc1ccc2c(c1)Nc1ccccc1S2	10	38%[38.3 µM]	-10%	13µM*
N#Cc1c(N)nc(SCC(=O)C23CC4CC(CC(C4)C2)C3)c(C#N)c1-c1ccc(Cl)cc1	-6	3.5µM*	2%	-7%
Cc1ccccc1NC(=O)CN1C(=O)S/C(=C\c2cccn2-c2cccc(C(=O)O)c2)C1=O	12	-4%[38.3 µM]	-10%	25µM*
O=C(Nc1ccc2c(c1)OCCO2)c1cc(-c2ccccn2)nc2ccc(Br)cc12	·	13µM*	·	·
COc1ccc(OC)c(NC(=O)CNC(=O)Cn2c(C)cc3ccccc3c2=O)c1	-2	15%[38.3 µM]	5%	0%
O=C(CSC1=NS(=O)(=O)c2ccccc21)Nc1ccccc1	0	8%[38.3 µM]	3%	13µM*
Cc1ccc(C)n1-c1ccc(-c2nnc3n2CCCCC3)s1	?	13µM*	-9%	-8%
O=C(O)c1ccc(CNc2ccccc2C(=O)O)cc1	-5	10µM*	5%	1%
COc1ccccc1NC(=S)NCCc1ccc(Cl)cc1	0	10%[38.3 µM]	14µM*	?
COC(=O)C1=C(C(=O)OC)[C@@H]2Nc3ccccc3[C@@]23C[C@@H](C(=O)OC)N(S(=O)(=O)c2ccc4c(c2)OCCN4C)C3=N1	·	8%	3%[11.4 µM]	·
O=C(c1ccc(-n2c(=O)c(=O)[nH]c3ccccc32)cc1)N1CCCN(Cc2ccccc2)CC1	·	·	0%	·
COc1ccc2[nH]c3c(=S)nc[nH]c3c2c1	·	2.8µM*	·	·
Cc1ccc(N(CC(=O)Nc2ccc(-c3nc4ccc(C)cc4s3)cc2)S(C)(=O)=O)cc1	5	13µM*	-7%	-12%
COc1ccccc1NC(=S)NC(=O)C(C)(C)C	-4	·	13µM*	-24%
O=C1SC(SCc2ccccc2)=N/C1=C\c1ccco1	?	6%[38.3 µM]	?	?
Cc1cc(=O)oc2cc(OCCCN3C(=O)c4ccccc4C3=O)ccc12	-3	-9%	-5%	·
N#Cc1nc(-c2cccc3ccccc23)oc1NCCN1CCCCC1	-30	11µM*	-5%	33%
CCCC(=O)NCCc1c(I)[nH]c2ccc(OC)cc12	·	1%	·	·
COc1cc(Cl)c(C)cc1NC(=O)c1ccc(NS(=O)(=O)c2ccc(F)c(F)c2)cc1	·	5.6µM*	·	·
SMILES	IMPase inh	IMPase Li inh	12-hLO inh	ALOX15B inhib
CCOC(=O)C1=C(Cc2ccc(OC)cc2)C(=O)c2ccccc2C1=O	9	38%[38.3 µM]	-21%	13µM*
Cc1cc(N2C(=O)C(O)=C(C(=O)c3ccc(C)o3)C2c2cccs2)no1 (stereo unspecified)	?	10µM*	13%	15%[2.29 µM]
N#CCCn1c(=O)c(-c2ccc(Cl)cc2)nc2cnc(Oc3cccc(Cl)c3)nc21	·	11µM*	-4%	-11%
COc1ccc(OC)c(-c2c3c([nH]c(=S)c2C#N)CCCC3)c1	·	-8%	·	·
CN1CC[C@@]2(CCN3CCc4c(oc5ccccc45)[C@@H]3C2)N(C)C1=O	-2	·	-5%	3%
C[C@H](CCC(=O)O)C1CC[C@H]2C3CC[C@@H]4C[C@H](O)CC[C@]4(C)C3C[C@H](O)[C@]12C (stereo partly specified)	·	3%	·	·
CN(C)C(=O)CN1CCN(c2nc3nonc3nc2N2CCCCC2)CC1	·	2%	·	·
COc1ccc(NC(=O)N2CCc3nc(-c4ccc(OC)cc4C)c4c(c3C2)CO[C@@H](c2ccccc2)C4)cc1	·	-1%	-2%[11.4 µM]	·
CCOc1ccc(Br)cc1C(=O)Nc1ccc(C(=O)NCC(C)C)cc1	·	10µM*	3%	·
COc1ccccc1-c1cc(-c2ccccc2)nc(SC(C(N)=O)c2ccccc2)c1C#N (stereo unspecified)	?	7.9µM*	-5%	16µM*
CCCc1ccc(/C=C2\C(=O)c3ccccc3C(O)=C2C(=O)OCC)cc1	9	34%[38.3 µM]	-22%	6.3µM*
N#CC1=C2SCC(O)(c3ccccc3)N2C(=O)CC1c1cccs1 (stereo unspecified)	?	·	-19%	-14%
Cc1ccc(C)c(-c2ccc(C(=O)O)o2)c1	·	13%	2%[0.00818 µM]	-12%[0.0915 µM]
CCCCc1nc2c(c3c1C[C@H](C)OC3)CN(C(=O)C1CC1)CC2	·	10%	1%[11.4 µM]	·
CCN(CC)Cc1c(O)c(Cl)cc2c3c(c(=O)oc12)CCCC3	-21	13µM*	-24%	42%
COc1ccc(S(=O)(=O)Nc2cc(Sc3ncn[nH]3)c(O)c3ccccc23)cc1	21	65%[38.3 µM]	?	4µM*
CC(C)c1cc(Nc2cccc(O)c2)cc(C(C)C)c1O	0	2%[38.3 µM]	?	13µM*
S=C(Nc1ccc(Oc2ccc(NC(=S)NC3CCCCC3)cc2)cc1)NC1CCCCC1	·	-8%	1.3µM*	·
C1CCc2nnc(-c3nnc4n3CCCCC4)n2CC1	1	31%[38.3 µM]	3%	4%
COc1cc2c(-c3ccc(O)cc3)nc3c(c(C)nn3-c3ccccc3)c2cc1OC	·	10%	-4%	·
O=C1C=CC(=O)c2c(O)c(Cl)c(Cl)c(O)c21	·	113%	?	0%
Cc1cccnc1Sc1c([N+](=O)[O-])ncn1C	-5	0%[38.3 µM]	-2%	9%
CCOC(=O)C1=C(Cc2ccc(C)cc2)C(=O)c2ccccc2C1=O	2	43%[38.3 µM]	?	10µM*
NC(=[SH+])N=N/C=C1/C=CC=CN1.O=S(=O)(O)O.[Fe]	·	-5%	·	·
Cc1ccc2cc(C#N)c(SCC(=O)NCC3CCCO3)nc2c1 (stereo unspecified)	?	10µM*	-3%	1%
SMILES	IMPase inh	IMPase Li inh	12-hLO inh	ALOX15B inhib
Cc1cc(SCCC(=O)O)nc2ccccc12	?	11µM*	1%	-4%
Cc1ccc(Sc2c(O)c3ccccc3n(C)c2=O)cc1	·	10µM*	-5%	·
N#C/C(=C\c1ccc(N2CCOCC2)o1)C(=O)Nc1ccc(O)cc1	·	9%	·	·
N#Cc1cc(-c2ccccc2)cnc1Sc1ccc(Cl)cc1	3	1%[38.3 µM]	1%	12%
CCNc1oc(-c2cccc3ccccc23)nc1C#N	?	?	?	-11%
O=C(NC1CCCCC1)c1ccc(Cc2nc3ccccc3[nH]2)cc1	·	·	-3%	·
Cc1ccccc1N1C(=O)CC(Sc2nnc(-c3ccccc3)o2)C1=O (stereo unspecified)	?	10µM*	-8%	-13%
Cc1ccc(N=Nc2c(O)ccc3cc(S(=O)(=O)O)ccc23)cc1	·	-10%	-8%[11.4 µM]	-6%[11.4 µM]
